Bioassay records from PubChem.
In the library only some 3.1% were active in any assay of this set; here they are far more common.
BoNT A protease: BoNT A light chain protease inhibition | multiplex microsphere protease substrate cleavage, flow cytometry | inhibition, % at 10 µM | 360,000 tested, 0.17% active | AID 588499; also: plate controls were buffer without enzyme for full effect and enzyme alone for no effect
SSB-PriA inh: K. pneumoniae PriA-SSBct interaction inhibition | inhibition, % at 33 µM | AlphaScreen SSBct-PriA binding, biotinylated peptide | 430,000 tested, 0.6% active; in the data active = inhibition mostly above about 37%, no sharp cut-off; inactive = mostly below about 20%;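 also: plate controls were negative control peptide for no effect and reference peptide for full effect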
Autofluor counter: flagged as autofluorescent in microsphere protease counterscreen | compound autofluorescence counterscreen, microsphere flow cytometry; hits give high values | 360,000 tested, 3.1% active | fluorescence intensity (no concentration beside the values); in the data active = fluorescence intensity above about 16000; inconclusive = no clear call, values can overlap the other calls
Anthrax LF prot: inhibitors of Bacillus anthracis lethal factor protease. P15917. multiplex microsphere protease cleavage assay, LF. inhibition, % at 10 µM. 360,000 tested, 0.12% active. AID 588501; also: plate controls were buffer without enzyme for full effect and enzyme alone for no effect
BoNT-F LC inh: inhibitors of Botulinum neurotoxin F light chain protease; AID 588497; inhibition, % at 10 µM; Multiplex microsphere protease cleavage assay, flow cytometry; 360,000 tested, 0.22% active; in the data active = inhibition above about 35%, passing the limit was not always enough; inconclusive = no clear call, values can overlap the other calls; also: plate controls were buffer without enzyme for full effect and enzyme alone for no effect
* marks the source's active call; other numbers are inactive results. Rule as the data show it, unless noted: active = inhibition above about 30%; inconclusive = no clear call, values can overlap the other calls; inactive = below that.

What do the screens show for `CCCSc1nc2c(c(=O)[nH]c(=O)n2C)n1Cc1ccc(C)cc1`?
BoNT A protease: 1.1; SSB-PriA inh: -20.3; Autofluor counter: 21791*; Anthrax LF prot: -2.2; BoNT-F LC inh: 1.3

How did COc1ccc(OC)cc1 do in these assays?
BoNT A protease: -0.2; SSB-PriA inh: -8.1; Autofluor counter: 4093; Anthrax LF prot: -0.3; BoNT-F LC inh: -7.5

What do the screens show for `CC(C)CCn1c(CN2CCN(Cc3ccccc3)CC2)nc2c1c(=O)[nH]c(=O)n2C`?
BoNT A protease: -0.6; SSB-PriA inh: -11.7; Autofluor counter: 22665*; Anthrax LF prot: -0.9; BoNT-F LC inh: -1.4

How did Cc1ccc(N2CC(C(=O)Nc3nccs3)CC2=O)cc1Cl (stereo unspecified) do in these assays?
BoNT A protease: -1.7; SSB-PriA inh: -5.5; Autofluor counter: 23923*; Anthrax LF prot: 0.6; BoNT-F LC inh: -1.3

How did Cc1onc(-c2ccccc2Cl)c1C(=O)Nc1nnc(-c2cc(Cl)sc2Cl)o1 do in these assays?
SSB-PriA inh: -5.0

How did O=C(CSc1cccc2cccnc12)NC(c1ccccc1)c1ccccc1 do in these assays?
SSB-PriA inh: 16.5

How did COc1cccc(-c2ccc(=O)n(CCCC(=O)NCc3ccccc3Cl)n2)c1 do in these assays?
SSB-PriA inh: 39.0*

Results for CC(C)(C)C(=O)OCC(N)=NOC(=O)c1ccccc1 ?
SSB-PriA inh: -8.6

How did CCN1C(=O)[C@H]2[C@@H](c3ccc(-c4ccc(OC)cc4)cc3)N[C@@](CC(C)C)(C(=O)OC)[C@H]2C1=O do in these assays?
BoNT A protease: 0.0; SSB-PriA inh: -2.7; Autofluor counter: 4118; Anthrax LF prot: 1.3; BoNT-F LC inh: -8.8

What do the screens show for `N#CCO/N=C(\c1ccccc1)c1ccncc1`?
BoNT A protease: inconclusive; Autofluor counter: 16207*; Anthrax LF prot: -1.9; BoNT-F LC inh: -1.9

How did O=S(=O)(NCC[C@H](O)c1cccs1)c1ccc2c(c1)CCCC2 do in these assays?
SSB-PriA inh: -2.0

How did CSc1ncccc1C(=O)Nc1ccc2c(c1)N(C(=O)C1CCCC1)CC2 do in these assays?
SSB-PriA inh: 8.0

What do the screens show for `Cc1nnc2ccc(N3CCCC3)nn12`?
BoNT A protease: 0.8; SSB-PriA inh: 0.0; Autofluor counter: 4256; Anthrax LF prot: 2.8; BoNT-F LC inh: 7.6

What do the screens show for `CCN(CC)S(=O)(=O)c1ccc(F)cc1`?
BoNT A protease: inconclusive; SSB-PriA inh: -3.8; Autofluor counter: 17034*; Anthrax LF prot: 0.4; BoNT-F LC inh: -2.2

Results for O=[N+]([O-])c1ccc(-c2cnc(SCc3ccccc3Cl)[nH]2)cc1 ?
BoNT A protease: 1.3; SSB-PriA inh: 38.9*; Autofluor counter: 3710; Anthrax LF prot: 1.6; BoNT-F LC inh: 0.0

What do the screens show for `Nc1nnc(SCC(=O)N2CCN(c3cccc(Cl)c3)CC2)n1-c1ccccc1`?
BoNT A protease: -0.3; SSB-PriA inh: -15.3; Autofluor counter: 23616*; Anthrax LF prot: -2.6; BoNT-F LC inh: -2.6

What do the screens show for `CCn1nnc(NC(=O)COc2cc(C)ccc2C(C)C)n1`?
BoNT A protease: -1.9; SSB-PriA inh: -0.6; Autofluor counter: 20175*; Anthrax LF prot: -1.5; BoNT-F LC inh: -4.5

Results for CN(C)CCCN(C(=O)c1ccc2c(c1)CCCC2)c1nc2ccc(Br)cc2s1 ?
SSB-PriA inh: 28.0

Results for Cc1cccc(NC(=O)CSc2nnc([C@@H](N)Cc3c[nH]c4ccccc34)o2)c1C ?
BoNT A protease: -0.8; SSB-PriA inh: 12.1; Autofluor counter: 23387*; Anthrax LF prot: -4.2; BoNT-F LC inh: -7.5

Results for COc1cc(Br)c(C(C)NC(=O)c2ccccc2)cc1OC (stereo unspecified) ?
BoNT A protease: -1.7; SSB-PriA inh: 1.5; Autofluor counter: 21305*; Anthrax LF prot: -1.5; BoNT-F LC inh: -4.1

Results for COC(=O)c1c(N)sc2c1CC(C)(C)NC2(C)C ?
SSB-PriA inh: 31.0

Results for Cc1onc(-c2c(F)cccc2Cl)c1C(=O)NCCCN1CCOCC1 ?
BoNT A protease: inconclusive; SSB-PriA inh: -2.1; Autofluor counter: 20261*; Anthrax LF prot: 2.5; BoNT-F LC inh: 1.3

What do the screens show for `COc1ccc(NC(=O)C2Cc3cccc(OC)c3OC2=NO)cc1` (stereo unspecified)?
SSB-PriA inh: -20.6

How did NC(=O)c1cc(C2CCCCN2C(=O)c2ccc(S(=O)(=O)N3CCOCC3)cc2)[nH]n1 (stereo unspecified) do in these assays?
SSB-PriA inh: -8.0

How did COC(=O)C(O)(c1ccc(NC(=O)Oc2ccccc2)cc1)C(F)(F)F (stereo unspecified) do in these assays?
BoNT A protease: 0.3; SSB-PriA inh: -3.7; Autofluor counter: 2240; Anthrax LF prot: 1.4; BoNT-F LC inh: -4.1

Results for COC(=O)c1ccc(CSc2nc3sc4c(c3c(=O)n2C)CCCC4)cc1 ?
SSB-PriA inh: -12.0
